The full list was thinned out, with hits kept by preference.
Pf Dd2 inh: Plasmodium falciparum Dd2 growth inhibition | P. falciparum Dd2 growth, SYBR Green, 72 h | AID 1347417 | 120,000 tested, 4.3% active | Potency, µM (titrated, usually from 28.9 µM), inactives show at the top dose activity, negative = inhibition, actives largely listed as inhibitors; active = well fitted inhibition curve with a large enough effect;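 also: plate controls were DMSO vehicle for no effect and reference drug for full effect; nearly all actives have a fitted effect of over 65% in size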
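Readout: SYBR Green fluorescence, 485 nm excitation, 535 nm emission, after ~16 h lysis at 37C. Before that, Dd2-infected red cells (2.5% hematocrit) grew 72 h with compound, 29 uM top final concentration.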
* marks the source's active call; other numbers are inactive results; i = inactive; [ ] = dose if it differs, or a comment. Potency is read from the fitted curve at half-maximal effect.

SMILES | Pf Dd2 inh
CC(=O)Nc1ccc(C2(C(=O)NCc3ccc(F)cc3)CCC2)cc1 | 7%
O=C(NCCCN1CCN(c2ccccc2)CC1)c1ccc2nc(CCc3ccccc3)oc2c1 | 7.9µM*
COc1ccc(C(CC(=O)NCCc2ccc(OC)c(OC)c2)c2c[nH]c3ccccc23)c(OC)c1 (stereo not given) | 11µM*
CC(C)c1nnc(C2CN(C(=O)c3ccoc3)CC23CCOCC3)o1 (stereo not given) | -9%
Cc1cccc(C)c1OCCn1c(C2CC(=O)N(Cc3ccc(F)cc3)C2)nc2ccccc21 (stereo not given) | 2.5µM*
Cc1ccc(OCc2ccc(-c3nc(C#N)c(N4CCN(c5cccc(Cl)c5)CC4)o3)o2)cc1 | -8%
Cc1ccc(-c2ccccc2C=O)cc1Cl | 14%[44.1 µM]
COCCNC(=O)[C@@H]1C[C@H](Oc2ccccc2)CN1C(=O)c1cnc(C)cn1 | 26%
Cc1noc(C)c1-c1ccc2c(n1)CN(Cc1nc3ccccc3s1)C(=O)CO2 | i
Oc1cccc(CN2CCCC23CCN(c2ccc(C(F)(F)F)cn2)CC3)c1 | 4.5µM*
CC(C)c1nc2c(c(-c3ccc(Cl)cc3)n1)CCN(Cc1cccnc1)CC2 | 11µM*
CN(C)[C@@H]1[C@@H](NC(=O)CCc2nc3ccccc3[nH]c2=O)[C@H]2CCO[C@H]21 | -5%
CC(=O)NC1CCN(C(=O)c2coc(COc3ccc4c(c3)OCO4)n2)C1 (stereo not given) | 4%
O=C(NCC1CCOCC1)c1cccc(C(F)(F)F)c1 | 16%
CCCCNC(=O)C1CCN(C(=O)c2ncn3c2COC(c2ccc(F)cc2)C3)CC1 (stereo not given) | -9%
COc1ccc(NC(=O)c2c(NCc3ccc(C)o3)sc3c2CCCCC3)c(OC)c1 | 11µM*
COCC(=O)NC[C@H]1Cn2c(-c3ccc(Cl)cc3)cnc2CO1 | i
COc1ccccc1N1CCN(C(=O)C[C@@H]2O[C@H](CNS(=O)(=O)c3ccccc3)[C@@H](O)[C@H]2O)CC1 | 46%
O=C(C1CCN(C(=O)N2CC3CC(C2)[C@H]2CCCC(=O)N2C3)CC1)N1CCN(c2ncccn2)CC1 (stereo not given in full) | i
COc1cc(C2c3c(oc4ccc(C)cc4c3=O)C(=O)N2Cc2ccc(F)cc2)ccc1O (stereo not given) | -5%
Cn1nnnc1SCCCNCc1cccc(OCc2ccc(F)cc2)c1 | 5.6µM*
Cc1noc(C)c1C(=O)N1C2CCC1CN(C(C)C)C2 | -17%[44.1 µM]
OC1(c2csc(CN3CCN(c4ccccn4)CC3)n2)CCN(Cc2ccccc2)CC1 | 8.9µM*
O=[S+]([O-])(Nc1ccccc1)c1ccc2c(c1)OCCN(Cc1ccsc1)C2 | -4%[44.1 µM]
O=C(N[C@@H]1CN(C(=O)Nc2ccccc2)CCC[C@H]1O)c1ccc(OCCN2CCCC2)cc1 | -24%
SMILES | Pf Dd2 inh
O=C(OCc1ccccc1)N1CCC2(CC1)C(=NC1CCCC1)NC(=O)N2c1cc(F)cc(F)c1 | i
CCCCn1c(SCC(=O)NCc2ccc(C)cc2)nc2c(sc3ccccc32)c1=O | 46%
CCn1c(=O)n(-c2ccc3c(c2)OCO3)c2nc(-c3cccc(OC)c3OC)nc(C(N)=O)c21 | 6%
COCc1cn(C[C@H]2C[C@@H](NC(=O)c3cc(C)on3)[C@H](O)[C@@H]2O)nn1 | 3%[44.1 µM]
CCCCn1cc(S(=O)(=O)c2ccc(OC)cc2)c(=O)c2cc(F)c(F)cc21 | 1%
N#Cc1ccc(O[C@@H]2CCOC[C@H]2NC(=O)CCc2cccs2)cc1 | -19%
COC1C(=O)N(c2cccc(F)c2)C12CCN(S(=O)(=O)c1ccccc1C)CC2 (stereo not given) | 13µM*
CCCn1c(CCC(=O)Nc2cccc(CC)c2)nc2cccnc21 | -7%
O=C(NCCc1ccncc1)C1CN(C(=O)c2ccc(F)c(F)c2)CC12CCOCC2 (stereo not given) | -4%
O=C(Cc1cccc(Cl)c1)N1CCCC(c2nn(-c3ccccc3)c(=O)[nH]2)C1 (stereo not given) | i
CCOC(=O)c1cccc(NC(=O)c2c(C)oc3ccn(Cc4ccc(F)cc4)c(=O)c23)c1 | -16%
COCCN1C(=O)c2ccccc2C(C(=O)NC2CCCCCC2)C12CCCC2 (stereo not given) | -13%
CN(Cc1ccnn1C)C1CCCc2ccccc21 (stereo not given) | i
O=C(NCc1cccc(Br)c1)C1CCN(c2cnc3nccnc3c2)CC1 | i
COCCn1ncc(N2CCC(NC(=O)C(C)C)CC2)cc1=O | i
CC(C)CN1C(=O)c2cccn2CC1C(=O)N1CCCC1 (stereo not given) | 1%
CCNC(=O)c1cccnc1OC1CCN(C(=O)c2cc(F)ccc2F)C1 (stereo not given) | 33%
Cc1ccc(Cl)cc1N1CCN(S(=O)(=O)c2cc(Br)cc3c2N(C(=O)C2CC2)CC3)CC1 | 9%
O=C(Cc1ccccc1)N1CCC2(CC1)CC(N(Cc1ccccc1)C1CC1)CCO2 (stereo not given) | i
CC(=O)N[C@@H]1CN(Cc2cccc(C#N)c2)C[C@H]1CO | 18%
COc1ccc(-c2noc(-c3nc(C4CC4)no3)n2)cc1 | -7%
CCc1ccccc1NC(=O)c1cc(S(=O)(=O)NC2CCCC2)ccc1F | -1%
COCCCNC(=O)N1CC(c2nc(CCOCC3CCOCC3)no2)C1 | 12%
Cc1[nH]nc(CCC(=O)N2CCC3(CCC(=O)N(CC4CC4)C3)CC2)c1C | -22%
CCCCCCNc1ncnc2c1sc1nc(N3CCOCC3)c3c(c12)CCCC3 | 8.9µM*
SMILES | Pf Dd2 inh
O=C(c1ccoc1)N1CCC(Oc2ccccc2-c2nc(C3CCOCC3)no2)C1 (stereo not given) | i
Fc1ccc2nc([C@H]3CCN(Cc4cccs4)C3)[nH]c2c1 | 11µM*
Cc1noc(C)c1-c1cnc2[nH]cc(CC(=O)NCc3cccnc3)c2c1 | -11%[44.1 µM]
CO[C@H]1C(=O)N(C2CCN(S(=O)(=O)Cc3ccccc3)CC2)[C@H]1c1ccncc1 | 11%
COc1ccc(Cn2c(C(=O)O)c(CNC3CCC(C)CC3)c3ccc(C)cc32)cc1 (stereo not given) | -9%
CC1=C[C@@H](CNC2CCOCC2)[C@H](C(C)C)C[C@H]1Cc1nc2ccccc2n1C | 5µM*
CCOC(=O)c1cc(-c2ccccc2)n(CC(=O)NCc2ccccc2)c1C | 12%
CCCn1ccc2sc(C)c(C(=O)NC3CCCC3)c2c1=O | i
COc1ccc(CC(=O)N2CCC3(C2)C(=O)N(CCc2ccccc2)c2ccccc23)cc1 (stereo not given) | -9%
CC(C)NC(=O)N1CCC2(CC1)CN(C(=O)c1ccc3[nH]ccc3c1)Cc1ccccc1O2 | 13µM*
O=C(c1ccccc1F)N1CCC(n2cc(-c3nc(-c4ccccc4)no3)nn2)CC1 | i
CCCCNC(=O)CC(c1ccc(OC)cc1OC)c1c[nH]c2c(CC)cccc12 (stereo not given) | i
NC(=O)[C@@H]1CN(C(=O)CC2=CCCCC2)C[C@H]1COc1ccccc1 | -13%
COc1ccc(F)cc1-c1ccc(CN)cc1 | -16%[44.1 µM]
Cc1ccc(OCC(=O)c2ccc3c(c2)N(C(C)C(=O)NCC2CCCO2)C(=O)CO3)cc1C (stereo not given) | i
CCOc1ccc(-c2c(C)nn3c(C)c(C(=O)Nc4cccc(Cl)c4C)cnc23)cc1OCC | i

Screening data deposited in PubChem BioAssay by National Center for Advancing Translational Sciences (NCATS).
